Drawing on PubChem BioAssay (NCATS), this text covers outcome, Potency and activity change, negative = inhibition for 45 compounds.

A short description of assay [1]: qHTS assay for measurement of the activity of small molecule inhibitors on Zika virus induced Caspase-3 activity in human iPSC derived neural progenitor cells (hNPCs) (AID 1224857). Note: nearly all actives have a fitted effect of over 65% in size. An outline of the steps: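 Caspase-3/7 induction by a 6-hour ZIKV infection was quantified with a luminescent Caspase-Glo 3/7 reagent incubated 30 minutes at room temperature. Compounds were preincubated with hNPCs for 1 hour; inhibition was calculated against uninfected and infected control wells.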

The nature of assay [2]: qHTS assay for measurement of the activity of small molecule inhibitors on Zika virus induced Caspase-3 activity in human astrocytoma cells (AID 1224859). An outline of the steps:
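In SNB-19 cells plated at 250 cells/well and grown 16-20 h, compounds were applied 1 h before ZIKV (2 FFU/cell). Six hours later caspase-3/7 luminescence was recorded.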

Assay [3] in a line: qHTS assay for cell viability of the p53RE-bla HCT-116 cell line (AID 743292). Note: nearly all actives have a fitted effect of over 55% in size. Note: potency is the fitted concentration of half-maximal effect. An outline of the steps: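 Viability of compound-treated p53RE-bla HCT-116 cells is taken from ATP-dependent luciferase luminescence. Treatment lasts 16 h at 37 C after a 5 h settling period; detection follows 30 min at room temperature.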

Unmarked numbers belong to inactive results. Inconclusive results are not listed. Entries that show only a call come without a potency. Activity calls are given as the source filed them. Calls come from the whole dose curve; as a rule, active = well fitted curve in the direction sought with a large enough effect; inconclusive = small, poorly fitted or top-dose-only effect, or another doubt; inactive = no such curve, though single readings can be large; an effect the other way counts as inactive or inconclusive.

On to `C=Cc1c(C)c2cc3[nH]c(cc4nc(cc5nc(cc1[nH]2)C(C)=C5CCC(=O)O)C(CCC(=O)O)=C4C)c(C)c3C=C`, for which the result in assay [1] and in assay [2] was inactive.
For `NC(=O)NC(=O)Cc1ccccc1`, the result in assay [1] and in assay [2] was inactive.
In the case of `Nc1ccc(S(=O)(=O)Nc2ccccc2)cc1`, the result in assay [1] and in assay [2] was inactive.
`NCC(=O)CCC(=O)O`: the compound was called inactive in assay [1] and in assay [2].
In the case of `Cc1cc2c(cc1S(N)(=O)=O)S(=O)(=O)CCC2`, the outcome in assay [1] and in assay [2] was inactive.
Turning to `CC[C@@]1(c2ccccc2)NC(=O)N(C)C1=O`, the call in assay [1] and in assay [2] was inactive.
As for `CCN(CC)CCCC(C)Nc1c2ccc(Cl)cc2nc2ccc(OC)cc12` (centres undefined), the call in assay [1] and in assay [2] was inactive.
On to `c1ccc2c(CC3=NCCN3)cccc2c1`, for which the result in assay [1] and in assay [2] was inactive.
As to `N[C@H](C(=O)O)c1ccc(O)cc1`, the outcome in assay [1] and in assay [2] was inactive.
Turning to `O=C(Oc1ccccc1C(=O)O)c1ccccc1O`, the outcome in assay [1] and in assay [2] was inactive.
For the compound `CN(C)CCCO[C@@H]1[C@H]2OC(C)(C)O[C@H]2O[C@@H]1C(O)CO` (some centres undefined), the call in assay [1] and in assay [2] was inactive.
For the compound `CCCCc1ncc(/C=C(\Cc2cccs2)C(=O)O)n1Cc1ccc(C(=O)O)cc1`, the compound was classed as inactive in assay [1] and in assay [2].
With `CCOC(=O)[C@H](CCc1ccccc1)N[C@@H](C)C(=O)N1C(=O)N(C)C[C@H]1C(=O)O`, the compound was called inactive in assay [1] and in assay [2].
Take `CCN(CC)CCOC(=O)C1(C2CCCCC2)CCCCC1`: the compound was called inactive in assay [1] and in assay [2].
`O=c1cc(CO)occ1O`: the result in assay [1] and in assay [2] was inactive.
Regarding `N[C@@H](CSCCCO)C(=O)O`, the compound was called inactive in assay [1] and in assay [2].
Turning to `CCCCN(CCCC)CCCOC(=O)c1ccc(N)cc1`, the call in assay [1] and in assay [2] was inactive.
As for `CCn1cc(C(=O)O)c(=O)c2cnc(N3CCNCC3)nc21`, the result in assay [1] and in assay [2] was inactive.
`OCCN1CCN(CCCN2c3ccccc3Sc3ccc(Cl)cc32)CC1`: the result in assay [1] and in assay [2] was inactive.
For `COc1cc(C(=O)N2CCOCC2)cc(OC)c1OC`, the compound was classed as inactive in assay [1] and in assay [2].
With `CC[C@H]1CN2CCc3cc(OC)c(OC)cc3[C@@H]2C[C@@H]1C[C@H]1NCCc2cc(OC)c(OC)cc21`, the outcome in assay [1] and in assay [2] was inactive.
For the compound `Nc1ccc(S(=O)(=O)NC(=O)c2ccccc2)cc1`, the result in assay [1] and in assay [2] was inactive.
Consider `Cn1c(=O)c2c(ncn2CC2OCCO2)n(C)c1=O`, for which the call in assay [1] and in assay [2] was inactive.
Turning to `Cc1ccc2nc(N)[nH]c(=O)c2c1Sc1ccncc1`, the compound was called inactive in assay [1] and in assay [2].
Regarding `c1ccc(CN(CC2=NCCN2)c2ccccc2)cc1`, the compound was called inactive in assay [1] and in assay [2].
As for `Nc1nc2c(ncn2CCC(CO)CO)c(=O)[nH]1`, the compound was called inactive in assay [1] and in assay [2].
Turning to `CC(C)(C)[C@]1(O)CCN2C[C@H]3c4ccccc4CCc4cccc(c43)[C@@H]2C1`, the result in assay [1] and in assay [2] was inactive.
On to `CCC(=O)c1ccc(O)cc1`, for which the result in assay [1] and in assay [2] was inactive.
Turning to `CN1CCCCC1CCN1c2ccccc2Sc2ccc(S(C)=O)cc21` (centres undefined), the result in assay [1] and in assay [2] was inactive.
Consider `CCCCCCCCCCCCOS(=O)(=O)O`, for which the Potency entry in assay [3] is “inactive”. Besides, the compound was classed as inactive in assay [1] and in assay [2].
In the case of `CCN(CC)CCNC(C(=O)OCCC(C)C)c1ccccc1` (centres undefined), the outcome in assay [1] and in assay [2] was inactive.
Turning to `CCN(CC)CCSC(=O)C(c1ccccc1)c1ccccc1`, the compound was classed as inactive in assay [1] and in assay [2].
Take `O=C(O)c1ccccn1`: the compound was classed as inactive in assay [1] and in assay [2].
As for `CN(C)CCCN1c2ccccc2CCc2ccccc21`, the Potency result in assay [3] is “inactive”. In addition, the outcome in assay [1] and in assay [2] was inactive.
In the case of `COc1cc(C)c(Cc2cnc(N)nc2N)cc1OC`, the outcome in assay [1] and in assay [2] was inactive.
Regarding `C[C@@H]1CC[C@@]2(OC1)O[C@H]1C[C@H]3[C@@H]4CC[C@H]5C[C@@H](O)CC[C@]5(C)[C@H]4CC(=O)[C@]3(C)[C@H]1[C@@H]2C`, the activity change, negative = inhibition is 4.72% [at 4.53 µM] in assay [1] and -4.08% [at 4.53 µM] in assay [2].
`CCCCN1CCCC[C@H]1C(=O)Nc1c(C)cccc1C`: the compound was called inactive in assay [1] and in assay [2].
Turning to `CC(C)(C(=O)O)c1ccc(C(O)CCCN2CCC(C(O)(c3ccccc3)c3ccccc3)CC2)cc1` (centres undefined), the outcome in assay [1] and in assay [2] was inactive.
In the case of `CN1CCOC(c2ccccc2)c2ccccc2C1` (centres undefined), the outcome in assay [1] and in assay [2] was inactive.
`Cc1c(O)cccc1C(=O)N[C@@H](CSc1ccccc1)[C@H](O)CN1C[C@H]2CCCC[C@H]2C[C@H]1C(=O)NC(C)(C)C`: the Potency in assay [3] is 28.2 µM (active). For the same compound, the outcome in assay [1] and in assay [2] was inactive.
Consider `C[C@]12CC[C@@H]3c4ccc(O)cc4CC[C@H]3[C@@H]1CC[C@@H]2OC(=O)CCC1CCCC1`, for which the outcome in assay [1] and in assay [2] was inactive.
For `CNCCCC1c2ccccc2C=Cc2ccccc21`, the compound was classed as inactive in assay [1] and in assay [2].
Consider `Cc1cc(N)c2ccccc2[n+]1CCCCCCCCCC[n+]1c(C)cc(N)c2ccccc21`, for which the outcome in assay [1] and in assay [2] was inactive.
In the case of `CC(CN1c2ccccc2Sc2ccccc21)N(C)C` (centres undefined), the result in assay [1] and in assay [2] was inactive.
Take `CNC(=O)Oc1ccc2c(c1)[C@]1(C)CCN(C)[C@@H]1N2C`: the Potency entry in assay [3] is “inactive”. The compound was classed as inactive in assay [1] and in assay [2].
